# Bioassay records: PubChem, National Center for Advancing Translational Sciences (NCATS)
# This is a sample that favours compounds with a hit; in the whole collection about 1.6% have one here.
# Mito fusion yeast = blocks mitochondrial division or promotes mitochondrial fusion. S. cerevisiae fusion-defective mutant growth rescue, CellTiterGlo 48 h. Potency, µM (titrated, usually from 46.1 µM), for inactives: at the highest dose growth rescue (activation), hits mostly activators. 320,000 compounds, 0.23% hits. AID 485298; also: % of control where 0% means no effect; nearly all actives have a fitted effect of over 45% in size
#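 Compounds are tested for their ability to restore growth of mitochondrial fusion-defective yeast strains at non-permissive 37C in YPEG medium over 48 hours. Viability is quantified by luciferase luminescence.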
# gsp agonist = gsp mutant agonism | gsp mutant cells, cAMP HTRF, 30 min | Potency, µM (series often up to 76.9 µM), for inactives: at the highest dose activation (cAMP increase), most hits filed as activators | 340,000 compounds, 0.13% hits | AID 624287; active = well fitted activation curve with a large enough effect; inconclusive = small, poorly fitted or top-dose-only effect, or another doubt; inactive = no such curve, though single readings can be large or run the other way; cell line not stated here;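 also: phosphodiesterase inhibitor Ro 20-1724 added with compounds to block cAMP breakdown; nearly all actives have a fitted effect of over 60% in size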
#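 Cells in DMEM/10% FBS with G418 were pretreated with compounds in DMSO plus […] (300 uM stock) for 30 min at 37C. cAMP was measured by HTRF (cAMP-d2 plus anti-cAMP antibody-K) after 30 min at room temperature.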
# gsp antagonist = antagonists of gsp mutant (McCune-Albright syndrome); gsp-mutant cells, cAMP HTRF, 30 min; Potency, µM (top dose mostly 76.9 µM), for inactives: top-dose activity change, negative = inhibition, most hits filed as inhibitors; 340,000 compounds, 0.4% hits; calls by dose curve; cell line not stated here;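 also: intracellular cAMP measured with PDE inhibitor Ro 20-1724 present during compound exposure; % is scaled to controls: 0 for no effect and ±100 for the full control effect; nearly all actives have a fitted effect of over 65% in size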
#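 Measurement of cellular cAMP by homogeneous time-resolved fluorescence following a 30 min compound exposure at 37C. The PDE inhibitor […] was present throughout; the assay buffer was DPBS with 0.05% BSA and 0.005% Tween 20.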
# 12-LOX inh = ALOX12 (human) lipoxygenase inhibition; P18054; purified 12hLO, xylenol orange hydroperoxide absorbance; Potency, µM (series often up to 108 µM), for inactives: at the top dose activity change, negative = inhibition, most hits filed as inhibitors; 580,000 compounds, 1.1% hits; AID 1671190; also: % is scaled to controls: 0 for no effect and ±100 for the full control effect
# Target sequence (P18054 whole entry, looked up): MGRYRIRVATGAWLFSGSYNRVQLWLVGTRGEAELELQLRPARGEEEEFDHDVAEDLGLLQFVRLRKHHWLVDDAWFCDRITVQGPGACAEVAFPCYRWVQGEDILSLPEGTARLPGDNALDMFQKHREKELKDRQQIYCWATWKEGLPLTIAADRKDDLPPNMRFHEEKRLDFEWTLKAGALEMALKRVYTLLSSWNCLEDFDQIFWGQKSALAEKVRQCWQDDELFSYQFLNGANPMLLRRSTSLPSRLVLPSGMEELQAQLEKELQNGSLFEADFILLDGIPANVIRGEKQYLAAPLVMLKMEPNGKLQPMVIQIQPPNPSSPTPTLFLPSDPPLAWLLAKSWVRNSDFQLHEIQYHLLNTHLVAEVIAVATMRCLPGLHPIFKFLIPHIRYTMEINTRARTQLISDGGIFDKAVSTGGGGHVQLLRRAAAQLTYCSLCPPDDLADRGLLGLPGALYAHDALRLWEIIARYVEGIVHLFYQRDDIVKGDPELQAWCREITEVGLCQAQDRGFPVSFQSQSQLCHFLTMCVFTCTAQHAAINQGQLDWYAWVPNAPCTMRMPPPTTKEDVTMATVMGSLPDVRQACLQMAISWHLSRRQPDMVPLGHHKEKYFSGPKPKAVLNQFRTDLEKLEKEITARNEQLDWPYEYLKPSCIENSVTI
#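 Purified human 12hLO at 150 nM in 25 mM Hepes, 0.01% Triton X-100, pH 7.0, preincubated 15 min at room temperature with compound. Reaction started with 40 uM arachidonic acid, 30 min at room temperature. Hydroperoxide measured by Fe-xylenol orange, 573/405 nm absorbance ratio.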
# FUS suppressor = FUS proteinopathy suppression in yeast | Potency, µM (top dose mostly 76.6 µM), actives largely listed as activators | S. cerevisiae FUS-expressing, growth rescue, OD600, 24 h | 390,000 compounds, 0.24% hits | AID 1347120;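 also: plate controls were DMSO vehicle for no effect and reference control for full effect; nearly all actives have a fitted effect of over 55% in size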
#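 Quantitative HTS measuring growth restoration of FUS-toxic yeast. Galactose-induced cells (OD 0.005) were exposed 24hr at 30C to compounds at several concentrations, then absorbance at 600 nm was recorded.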
# The depositor's hits bear a star; i = inactive; ? = inconclusive; . = not tested or not shown; ! = not active in a repeat; [ ] = remark or other dose. Unless noted, calls follow the shape of the dose curve; as a rule, active = well fitted curve in the direction sought with a large enough effect; inconclusive = small, poorly fitted or top-dose-only effect, or another doubt; inactive = no such curve, though single readings can be large; an effect the other way counts as inactive or inconclusive. Potency is read from the fitted curve at half-maximal effect.
SMILES,Mito fusion yeast,gsp agonist,gsp antagonist,12-LOX inh,FUS suppressor
CC(C)(C)c1noc(CN2CCN(C(=O)c3ccco3)CC2)n1,.,.,.,-2.4%,.
CC(C)CN1C(=O)c2ccccc2C(C(=O)Nc2nncs2)C12CCCCC2 (stereo not given),.,.,.,36.6%,.
S=c1[nH]nc(-c2cc3c(s2)-c2ccccc2CC3)o1,-30.6%,?,-5.7%[15.4 µM],39.8µM*,i
O=C(c1ccc(Cl)cc1)N1CCN(c2ccnc3cc(Cl)ccc23)CC1,0.6%,11.3%[15.4 µM],39.8µM*,-1.0%,i
C[C@@H]1CN([C@H](C)CO)C(=O)c2cc(NC(=O)Nc3ccc(C(F)(F)F)cc3)ccc2O[C@H]1CN(C)S(=O)(=O)c1cccs1,.,.,7.3%,?,10µM*
Cc1ccc(/C=C/C(=O)c2ccccc2)o1,.,.,.,14.1µM*,.
CCCCn1c(N)c(N(CC(C)C)C(=O)c2cc(-c3ccc(OC)c(OC)c3)nc3ccccc23)c(=O)[nH]c1=O,8.3%,-13.4%[15.4 µM],-0.4%,?,i
COc1ccc(CNC(=O)c2ccc(Cn3ccn4nc5c(c4c3=O)CCCC5)cc2)cc1,.,.,.,-3.0%,.
COc1ccc(C2CC(=O)N3CN(c4ccc(C)c(Cl)c4)CSC3=C2C#N)cc1 (stereo not given),5.1%,22.5%,-11.9%,3.98µM*,?
COC(=O)C1CCN(C(=O)c2nn(C(C)C)c(=O)c3ccccc23)CC1,.,.,.,-28.7%,.
COc1ccc(-c2nc(CSCC(=O)N3CCN(C)CC3)c(C)o2)cc1OC,-0.1%,1.1%,10.5%,126.9%,i
CCN(CC)c1ccc(NC(=O)CCCOc2cccc(C)c2)cc1,4.2%,-12.9%[15.4 µM],-5.0%,39.8µM*,i
Cc1cc(C)nc(SCC(=O)N2CCc3ccccc32)n1,.,12.9%,-1.1%,-0.2%,i
CCOc1ccc(NC(=O)c2nnn3c2COC(c2ccc(Cl)cc2)C3)cc1 (stereo not given),.,.,.,44.7µM*,.
O=C(NCC12CCC=C1N(CC1CC1)C(=O)CC2)Nc1cccc(F)c1 (stereo not given),.,.,.,2.6%,.
FC(F)Sc1nc2ccccc2s1,.,.,.,-31.8%,.
COC1CCN(Cc2c(C(=O)N3CCc4ccccc4C3)nc3ccc(Cl)cn23)CC1,-5.1%,-37.8%,-4.4%,0.3%,.
CCOC(=O)C(=NC1CCS(=O)(=O)C1)NNc1ccc(Br)cc1 (stereo not given),1.3%,9.3%,-4.9%,15.8µM*,i
Cc1ccc(-c2nnc(Nc3ccc4c(c3)OCO4)c3ccccc23)cc1S(N)(=O)=O,-0.4%,-0.8%[15.4 µM],28.2µM*,-19.6%,i
COCCNCCCOc1ccc(C)cc1Br,-1.6%,-74.6%,35.5µM*,?,i
COC/C=C/C1=CC2=CC(=O)C(C)(OC(=O)c3cnc4ccccc4n3)C(=O)C2=CN1C(CO)CO (stereo not given),15.6%,.,-10.8%,7.08µM*,i
CC(=O)N1CCc2cc(S(=O)(=O)NCCC(=O)N3CCc4ccccc4C3)ccc21,9.3%,12.8%,39.8µM*,.,i
COc1cc(SC)ccc1C(=O)OCC(=O)NCc1ccco1,.,.,.,-6.7%,.
COc1ccc(-n2ncc3c(NCCC4=CCCCC4)ncnc32)cc1,.,.,.,3.55µM*,i
O=C1NN(c2cccc(Br)c2)C(=O)/C1=C\c1ccc(O)cc1,-27.8%,17.8%,-20.9%,15.8µM*,i
SMILES,Mito fusion yeast,gsp agonist,gsp antagonist,12-LOX inh,FUS suppressor
CN(C)c1ccc(CN2CCCCCC2)cc1,-1.6%,2.7%,-6.6%,-1.4%,i
C[C@@H]1CN([C@@H](C)CO)C(=O)Cc2cc(NC(=O)Nc3ccc(C(F)(F)F)cc3)ccc2O[C@@H]1CN(C)S(=O)(=O)c1ccc(Cl)cc1,.,-14.1%,0.9%,?,17.8µM*
S=C(NCCc1ccncc1)Nc1ccccc1,-6.7%,-0.6%[15.4 µM],2.8%,-2.3%,i
COc1ccc(N/C=C2\C(=O)CCc3c2oc2cc(Cl)c(O)c(Cl)c32)cc1,2.3%,0.0%,-12.5%,6.31µM*,i
CCOC(=O)c1nc(Nc2ccc(Nc3ccccc3)cc2)c2ccccc2n1,1.9%,-14.5%,?,-15.4%,i
O=C(CSc1nnc(-c2ccc(S(=O)(=O)N3CCCCCC3)cc2)o1)c1ccccc1,.,.,.,14.3%,.
O=C1NCc2ccccc2CC12CCN(Cc1ccc(Br)cc1)C2 (stereo not given),.,.,.,28.2µM*,.
Cc1ccc2[nH]c3c(N4CCN(Cc5ccc6c(c5)OCO6)CC4)ncnc3c2c1,-0.9%,.,.,0.0%,.
O=C(Nc1ccc(Cl)cc1)C(Cl)C(=O)c1ccccc1 (stereo not given),-0.2%,-15.3%,16.2%,?,i
Cc1nc(NC2CCCC2)sc1C(=O)NCCC(C)C,.,.,.,20µM*,.
O=[N+]([O-])c1ccccc1C(=Nc1ccccc1)c1c(O)cc(O)cc1O,.,58.9%,.,44.7µM*,i
C=CCNC(=O)NC(=O)CNc1ccccc1C#N,.,.,.,-21.8%,.
Cc1cc(Br)ccc1OCCNCc1ccccc1,1.9%,-4.6%,-6.0%,6.31µM*,i
COc1ccc(NC(=O)c2ccccc2OCc2cn3ccccc3n2)cc1S(=O)(=O)N(C)C,.,.,.,5.6%,.
Cc1nc2cc(C(=O)N3CCC(Cc4nncn4C(C)C)CC3)ccc2n1-c1ccc(C(C)C)cc1,.,.,.,68.3%,.
COc1ccc(Nc2cc3c(nc2OC)nc(CCc2ccccc2)n3C)cn1,.,.,.,22.9%[176 µM],.
CCCN(CCC)CC1=C(C(=O)OCC)C(c2ccc(C)cc2)NC(=O)N1 (stereo not given),.,.,.,14.1µM*,.
COc1ccc(C(=O)c2sc3nc(C)cc(-c4cccs4)c3c2N)cc1,25.0%,10µM*,-15.2%,-13.7%,i
FC(F)(F)c1cccc(NC(=S)NCCc2c[nH]c3ccccc23)c1,.,.,.,39.8µM*,.
COc1cccc(C(=O)NC(=S)Nc2ccc(N(C)C)cc2)c1,16.9%,-2.4%,-11.2%,44.7µM*,.
